Experimental findings from PubChem BioAssay AID602340 (Broad Institute, 2012) are described below.

Structures are written as SMILES. Among all 330,000 compounds or so, about 2,600 (0.79%) were called active. The entries come from a sample that favours actives as a whole. A number with no mark means an inactive call.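 The calls were made as follows: active = mean ATP rescue above about 67%, or every replicate alone reaching that limit (limit read from the data, passing the limit was not always enough); inconclusive = no clear call, values can overlap the other calls; inactive = mean under the limit and some replicate under it.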

A short description of this assay: protection of differentiated C2C12 cells from simvastatin – single point, plate reader, primary screen (AID 602340).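 Also: myotubes were challenged with 10 µM simvastatin during compound exposure.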 Particulars: C2C12 myotubes + simvastatin, ATP luminescence, 48 h; at 7.49 µM; hits give high values; scaled: DMSO 0, geranylgeraniol control 100.
Take `O=C(Nc1ccccc1)N1C[C@H]2[C@@H](c3ccccc31)[C@H](CO)N2Cc1ccc(F)cc1`: the rescue of ATP level was 3.11%. For the compound `Cc1nn(C)c(Oc2ccc(Cl)cc2)c1C=O`, the rescue of ATP level is 15.3%. On to `COc1ccc(O)c(/C=N/N=C/c2cccc([N+](=O)[O-])c2)c1`, for which the rescue of ATP level is 9.95%. As to `CCCNC(=O)N[C@@H]1CC[C@@H](CCn2cc(C3CC3)nn2)O[C@@H]1CO`, the rescue of ATP level is 4.61%. Regarding `CNC(=S)N/N=C/c1ccc(OCc2ccccc2)c(Br)c1`, the rescue of ATP level was 10.8%. Turning to `OCc1ccc(OCCCOc2cccc3cccnc23)cc1`, the rescue of ATP level was 7.29%.

Take `C[C@@H]1CN([C@H](C)CO)C(=O)c2cc(NC(=O)Cc3cn(C)c4ccccc34)ccc2O[C@@H]1CN(C)S(=O)(=O)c1cccs1`: the rescue of ATP level is 34.2%.

Take `CC(=O)Nc1ccc(C(=O)CSc2nnc(Cc3ccccc3)o2)cc1`: the rescue of ATP level is 1.31%.

As to `COc1cccc(NC(=O)CN(C)C(=O)/C=C/c2cn(-c3ccccc3)nc2-c2cccs2)c1`, the rescue of ATP level was -0.997%. Take `CO[C@@H]1CN(C)C(=O)c2cc(NC(=O)Nc3cc(F)ccc3F)ccc2OC[C@@H](C)N(C)C[C@H]1C`: the rescue of ATP level was -33.7%.

Turning to `COc1ccccc1N1CCN(C(=O)CSc2nnc(-c3ccoc3C)o2)CC1`, the rescue of ATP level was 2.45%. Consider `CCS(=O)(=O)N1[C@H](CO)[C@@H](c2ccc(C#CC(C)C)cc2)[C@@H]1C#N`, for which the rescue of ATP level is -1.94%.

On to `CN1C(=O)c2cc(NC(=O)c3ccc(Cl)cc3)ccc2OC[C@H]2O[C@H](CC(=O)O)CC[C@H]21`, for which the rescue of ATP level was -6.44%. On to `COc1ccc(S(=O)(=O)N2CC[C@H]3[C@@H](CO)N(C)c4ccc(C#Cc5ccccc5OC)cc4[C@H]32)cc1`, for which the rescue of ATP level was 36%.

`O=C(Nc1ccccc1F)N[C@@H]1CC[C@H](CC(=O)N2CCCCC2)O[C@H]1CO`: the rescue of ATP level was 4.38%.

Turning to `O=C(/C=C/c1ccco1)Nc1ccc(Oc2ccccc2)cc1`, the rescue of ATP level is -25.3%. The value for `Fc1ccccc1OCCCCn1cncn1` was 109% (active); that for `CC(C)CC#Cc1cnc2c(c1)C(=O)N([C@H](C)CO)C[C@H](C)[C@H](CN(C)CC1CCOCC1)O2` was 17.7%; that for `Cc1ccc2nc(N3CCN(C(=O)c4ccco4)CC3)sc2c1` was 0.517%. For `COc1cc(OC)c(C(=O)N2CCCC2)cc1OC`, the rescue of ATP level is -3.44%. The value for `Cc1ccccc1S(=O)(=O)Nc1ccc2c(c1)C(=O)N(C)[C@H]1CC[C@@H](CC(=O)O)O[C@H]1CO2` was 10.2%; that for `COc1ccc(CN2C3CCCC2CC(NC(=O)c2cccc(F)c2)C3)cc1` (stereo not drawn) was 9.21%; that for `COc1cccc(C(=O)n2ccc(-c3cccs3)n2)c1` was 132% (active). Turning to `C[C@H](CO)N1C[C@H](C)[C@H](CN(C)C(=O)c2ccccn2)Oc2ncc(-c3ccccc3F)cc2C1=O`, the rescue of ATP level is 16.4%. The value for `O=C(C[C@@H]1CC[C@@H]2[C@H](COC[C@H](O)CN2Cc2cccc(-c3ccncc3)c2)O1)N1CCOCC1` was 7.32%; that for `CCCN1CCN(C(=O)CCCNC(=O)c2ccc(Cl)cc2)CC1` was -1.82%. The same measure for `CN1C(=O)c2cc(NS(C)(=O)=O)ccc2OC[C@@H]2O[C@@H](CC(=O)NCc3ccc(-c4ccccc4)cc3)CC[C@H]21`: 21.8%. Take `CC(=O)CCS(=O)(=O)c1ccc(C)c(C)c1`: the rescue of ATP level was 101% (active). The value for `COc1ccc2[nH]c(=O)c(CN(CC3CCCO3)C(=O)Nc3ccccc3)cc2c1` (stereo not drawn) was -11.6%; that for `C[C@@H](NC(=O)[C@H]1[C@H](CO)[C@H]2Cn3c(cccc3=O)[C@@H]1N2Cc1cccnc1)c1ccccc1` was -8.14%. For the compound `O=C(N[C@H]1CC[C@@H](CCn2cc(Cc3ccccc3)nn2)O[C@H]1CO)c1cnccn1`, the rescue of ATP level is -1.98%. On to `Cc1cc(C)c2c(-n3cccc3)c(C(=O)NNS(=O)(=O)c3ccc(F)cc3)sc2n1`, for which the rescue of ATP level is 7.07%. Regarding `COc1ccc(C2=NN(C(=O)CSc3nnnn3C)C(c3ccco3)C2)cc1` (stereo not drawn), the rescue of ATP level is -6.88%. For the compound `C[C@H]1CN([C@@H](C)CO)C(=O)Cc2cc(NC(=O)Cn3cnnn3)ccc2O[C@H]1CN(C)Cc1ccc(C(=O)O)cc1`, the rescue of ATP level was -21.6%. The same measure for `CO[C@H]1CN(C)C(=O)c2cc(NC(=O)C3CC3)ccc2OC[C@H](C)N(Cc2ccccc2)C[C@H]1C`: 14.1%; for `CN1CCN(CCCNC(=O)c2ccc(/C=C3\Oc4ccccc4N(Cc4ccc(Cl)cc4)C3=O)cc2)CC1`: 88.6% (active); for `C[C@H]1CN([C@@H](C)CO)S(=O)(=O)c2ccc(C#Cc3ccccc3F)cc2O[C@@H]1CN(C)C(=O)c1ccc2c(c1)OCO2`: -14.8%. The value for `COc1ccc2nc(N3CCN(C(=O)c4ccc([N+](=O)[O-])o4)CC3)sc2c1` was 73.2% (active); that for `Cc1cccc(C=CC(=O)c2ccc(Cl)cc2)c1` was 3.66%. `CO[C@H]1CN(C)C(=O)c2ccc(NS(C)(=O)=O)cc2OC[C@@H](C)N(C(=O)c2ccc3c(c2)OCO3)C[C@@H]1C`: the rescue of ATP level was -7.88%. Take `CCC1(CC)NC(=O)N(CC(=O)OCC(=O)Nc2ccc(C(F)(F)F)cc2)C1=O`: the rescue of ATP level was 115% (active). The value for `CN1C(=O)c2cc(NS(C)(=O)=O)ccc2OC[C@H]2O[C@H](CC(=O)NCc3ccccc3)CC[C@H]21` was -11.2%; that for `COC(=O)c1sc(N2CCN(Cc3ccccc3)CC2)nc1N` was 8.62%; that for `Cc1cc2nc(C)n(CCCNC(=O)Nc3ccccc3)c2cc1C` was 93.8% (active). The same measure for `COc1ccccc1-c1cn(CC[C@@H]2CC[C@@H](NC(=O)c3ccccc3F)[C@H](CO)O2)nn1`: 6.43%.

`O=C(c1ccco1)N(Cc1nc2ccccc2c(=O)[nH]1)C1CCCC1`: the rescue of ATP level was 69.1% (active). The value for `C[C@@H]1CN([C@H](C)CO)C(=O)c2cc(C#Cc3ccncc3)cnc2O[C@H]1CN(C)Cc1ccncc1` was -5.15%; that for `CC=Cc1ccc2n(c1=O)C[C@@H]1[C@@H](CO)[C@H](C(=O)NCC)[C@H]2N1CCC(F)(F)F` (mixture of isomers) was 12.8%.
